Screens as filed in PubChem.
MK inhibit – S. pneumoniae MK inhibitors, primary screen, biochemical, PK/LDH-coupled NADH absorbance; 65,000 tested, 0.48% active; AID 555, 2006; purified MK, PK/LDH-coupled NADH absorbance 340 nm; inhibition, % at 10 µM; mevalonate kinase [Streptococcus pneumoniae D39];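 active means ranked among the strongest by inhibition in the single 10 µM screen, a fixed top-ranked set picked for dose follow-up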
PMK inhibit – S. pneumoniae PMK inhibitors, primary screen, biochemical, mevalonate pathway, pilot trial included; phosphomevalonate kinase (Streptococcus pneumoniae D39); purified PMK, PK/LDH-coupled NADH absorbance 340 nm; 65,000 tested, 0.49% active; inhibition, % at 10 µM;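 active means top-ranked compounds by inhibition in the single 10 µM screen, taking a fixed number of the strongest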
Abs 340nm – compound light absorbance at 340 nm, profiling panel, artefact control, biochemical, MLSMR library, data from PS, PMK, MK assays; compound absorbance at 340 nm, fold over control; fold change at 10 µM; 65,000 tested, under 10 active;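 active means at 10 µM dose, initial 340 nm absorbance at least 2 fold that of control wells; inactive means change under 2 fold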;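 further: initial absorbance extrapolated from kinetic A340 decline of NADH oxidation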
Fluor 339 460 – intrinsic fluorescence of library compounds, ex339/em460 – biochemical, MLSMR library, data from DPM-DC assay, artefact control, profiling panel | compound autofluorescence, ex339/em460 nm, NADH buffer; active compounds read high; 1 = no-compound wells, NADH background | fluorescence fold increase at 10 µM | 65,000 tested, 5.5% active | AID 709, 2007;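 active means at 10 µM, mean starting fluorescence two-fold or more over control wells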;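 further: signal is the first read of a kinetic run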
NADH enzymes – inhibitors of PK/LDH coupling enzymes, profiling panel, artefact control, biochemical, MLSMR library; AID 774, 2007; IC50, µM (highest dose often 10 µM); 65,000 tested, 0.02% active; coupled PK/LDH NADH assays, four targets;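 active means single-dose screening hits from any of four coupled enzyme assays that gave an IC50 when retested across doses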;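 further: the DPM-DC format reads NADH fluorescence rather than 340 nm absorbance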
DPM-DC inhibit – S. pneumoniae DPM-DC inhibitors, primary screen, biochemical, PK/LDH-coupled NADH fluorescence; 65,000 tested, 0.49% active; AID 556, 2006; purified DPM-DC; calls only at 10 µM;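 active means the 320 compounds with the highest percent inhibition in the single-dose primary screen, excluding strongly autofluorescent ones, cut at about 32% in these data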;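 further: kinetic rate of NADH fluorescence loss reporting ADP formed by the decarboxylase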
Of the large screens only hits and unclear results are named; the others gave an inactive call; [ ] = dose if it differs, or a comment. Hits are enriched below; roughly 6.5% of the tested compounds scored in any of these assays.

N#Cc1nc(-c2cccc3ccccc23)oc1NCCN1CCOCC1	Fluor 339 460 3.6 (not shown: DPM-DC inhibit)
CCCOc1ccc2oc(=O)c3c(c2c1)CCCN3C(=O)CN1CCN(c2ncccn2)CC1	none
COc1cc2cc(CN(CCN3CCCC3)C(=O)Nc3ccc(F)cc3)c(=O)[nH]c2cc1OC	Fluor 339 460 3.1 (no result: MK inhibit)
CN1CCN(c2cc3c(c4c2[nH]c2ccccc24)C(=O)CC(C)(C)C3)CC1	Fluor 339 460 2.09 (not shown: DPM-DC inhibit)
COc1ccc(-c2nc(C#N)c(N3CCOCC3)o2)cc1OC	MK inhibit 11.0, Fluor 339 460 3.07 (not shown: DPM-DC inhibit)
COc1cc(C(=O)N2CCN(Cc3ccccc3C(F)(F)F)CC2)cc(OC)c1OC	MK inhibit 45.0
O=C(Nc1cccc(-c2nc3cccnc3s2)c1)c1ccco1	none
CCCOc1ccc2ccccc2c1/C=N/n1c(C)nnc1-n1nc(C)cc1C	none
Cc1cc(C(=O)CSc2nnnn2-c2ccccc2)c(C)n1CC1CCCO1 (stereo not drawn)	none
CCOC(=O)c1[nH]c2ccc(OC)cc2c1N=CN(C)C	Fluor 339 460 2.8
CCN1CCN(C(=O)c2cc3cc4cc(OC)ccc4nc3s2)CC1	Fluor 339 460 2.8
Cc1ccc2c(c1)c1c(n2CC(O)Cn2c(C)nc3ccccc32)/C(=N\O)CCC1 (stereo not drawn)	none
COc1ccc2nc3oc(C(=O)N4CCC(C(N)=O)CC4)cc3cc2c1	Fluor 339 460 5.1 (not shown: DPM-DC inhibit)
COc1ccc(OC)c2c(C)cc(NCCN3CCOCC3)nc12	Fluor 339 460 2.09 (not shown: DPM-DC inhibit)
CCn1c(SCC(=O)N2CCc3ccccc32)nc2c(c1=O)SC(C)C2 (stereo not drawn)	none
Cc1ccc(C2C=C(c3ccccc3OC(F)F)Nc3ncnn32)cc1 (stereo not drawn)	Fluor 339 460 2.1
CCCCOc1ccccc1C(=O)NCC(=O)O	none
Nc1cc(N)cc(-c2nc3ccccc3o2)c1	none
O=C(c1ccccc1F)N(Cc1ccc(F)cc1)C1CCS(=O)(=O)C1 (stereo not drawn)	none
CCc1ccccc1NC(=O)CN1C(=O)C2CCCN2c2ncc(Cl)cc21 (stereo not drawn)	none
Cc1ccc(C2C3=C(CCCC3=O)Nc3nc(SCC(=O)NCc4ccco4)[nH]c(=O)c32)cc1 (stereo not drawn)	Fluor 339 460 3.6
COc1ccc(-c2cc(C(F)(F)F)n3nc(C(=O)N4CCCCC4)cc3n2)cc1	Fluor 339 460 2.3 (not shown: DPM-DC inhibit)
COCCN(CCOC)C(=O)c1c[nH]c2ccc(S(=O)(=O)N(C)c3ccc(F)cc3)cc2c1=O	Fluor 339 460 2.3
Cn1c(=O)c2c(SCC(=O)N3CCC(Cc4ccccc4)CC3)nc(C3CC3)nc2n(C)c1=O	none
CCOC(=O)N1CCN(C(=O)c2cnn3ccccc23)CC1	none
CCCn1c(-c2ccc(OC)cc2)nc2nc3ccccc3nc21	Fluor 339 460 2.11 (not shown: DPM-DC inhibit)
COc1ccccc1OCc1nc2c3c(-c4ccccc4)c(-c4ccccc4)oc3ncn2n1	Fluor 339 460 3.2 (not shown: DPM-DC inhibit)
Cc1nc(-c2cnn(-c3ccccc3)c2)c2cc(C)oc2n1	Fluor 339 460 2.7, DPM-DC inhibit active[fluoresces]
Cc1cc2nc(-c3ccc(SCC(=O)N4CCN(C(=O)c5ccco5)CC4)nc3)[nH]c2cc1C	Fluor 339 460 4.4 (not shown: DPM-DC inhibit)
CCOC(=O)c1ccc2[nH]c(C)cc(=O)c2c1	Fluor 339 460 2.1 (not shown: DPM-DC inhibit)
N#Cc1nc(COc2ccc(Br)cc2)oc1NCCCn1ccnc1	none
Cc1cccn2c(=O)c(C=Nc3ccccc3)c(NCCO)nc12	Fluor 339 460 2.36
COCCNC(=O)C(c1ccc(C)o1)N(C(=O)c1snc(C(N)=O)c1N)c1ccc(C)c(C)c1 (stereo not drawn)	none
CCOC(=O)c1[nH]c2cc(OC)c(OC)cc2c1NC(=O)C(C)N1CCN(Cc2ccccc2)CC1 (stereo not drawn)	Fluor 339 460 2.5 (not shown: DPM-DC inhibit)
COC(=O)c1ccccc1NS(=O)(=O)c1ccc2c3c(cccc13)C(=O)N2	Fluor 339 460 2.8
CN(C)c1ccc(C2C=C(c3ccc(Cl)cc3OC(F)F)Nc3ncnn32)cc1 (stereo not drawn)	none
COc1ccc2cc3cc(C(=O)NCC4COc5ccccc5O4)oc3nc2c1 (stereo not drawn)	Fluor 339 460 5 (not shown: DPM-DC inhibit)
CC(C)(C)c1csc(NC(=O)c2cccs2)n1	none
CCOC(=O)c1sc2nc(CC(=O)OC)nc(NCc3ccco3)c2c1C	none
